Sampled rows, rich in hits. Any-hit rate of the full collection: about 9.8%.
ALDH1A1 inh: qHTS Assay for Inhibitors of Aldehyde Dehydrogenase 1 (ALDH1A1). Aldehyde dehydrogenase 1A1 (Homo sapiens), P00352. Purified ALDH1A1, NADH fluorescence, propionaldehyde substrate. Potency, µM (series often up to 75.3 µM), inactives show top-dose activity, negative = inhibition, usual class: inhibitors. 7.3% of 220,000 active;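 note: potency is the fitted concentration of half-maximal effect; plate controls were no enzyme wells and a reference inhibitor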
HTT ATP protect: qHTS Multiplex Assay to Identify Dual Action Probes in a Cell Model of Huntington: Cytoprotection (ATP) | PC12 HTT-Q103 induced, cytoprotection, ATP luminescence, 40 h | Potency, µM (series often up to 56.4 µM), for the others: cytoprotection (ATP increase), usual class: activators | 0.14% of 230,000 active | AID 1471, 2008; active = well fitted curve in the direction sought with a large enough effect; inconclusive = small, poorly fitted or top-dose-only effect, or another doubt; inactive = no such curve, though single readings can be large; an effect the other way counts as inactive or inconclusive; note: potency is the fitted concentration of half-maximal effect; % of control where 0% means no effect; nearly all actives have a fitted effect of over 45% in size
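Huntington model: PC12 line, ecdysone-inducible HTTQ103 exon1–GFP, tebufenozide 100 nM. Test articles in a dose series. Endpoint luminescence from cellular ATP.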
JMJD2E inh: qHTS Assay for Inhibitors of Human Jumonji Domain Containing 2E (JMJD2E). JMJD2E catalytic domain, FDH-coupled NADH fluorescence (FDH is formaldehyde dehydrogenase). Potency, µM (titrated, usually from 57.1 µM), for the others: top-dose activity change, negative = inhibition, hits mostly inhibitors. 1.6% of 230,000 active;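 note: potency is the fitted concentration of half-maximal effect; 0% = wells with enzyme and -100% = buffer wells without enzyme; nearly all actives have a fitted effect of over 50% in size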
Target sequence (B2RXH2 1-337 limits assumed): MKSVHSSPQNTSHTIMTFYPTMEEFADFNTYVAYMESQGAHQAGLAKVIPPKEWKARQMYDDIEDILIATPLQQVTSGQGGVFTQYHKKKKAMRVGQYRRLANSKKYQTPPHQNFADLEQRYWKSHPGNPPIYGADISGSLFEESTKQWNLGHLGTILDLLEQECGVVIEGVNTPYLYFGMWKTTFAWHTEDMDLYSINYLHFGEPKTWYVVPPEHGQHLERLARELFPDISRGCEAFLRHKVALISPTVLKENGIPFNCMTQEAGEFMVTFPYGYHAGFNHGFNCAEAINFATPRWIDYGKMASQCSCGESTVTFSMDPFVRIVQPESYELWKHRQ
CBFb-RUNX1 inh: qHTS Assay for Compounds Blocking the Interaction Between CBF-beta and RUNX1 for the Treatment of Acute Myeloid Leukemia. 230,000 tested, under 10 active. AlphaScreen CBFb-His/RUNX1-biotin binding, biochemical. Potency, µM (titrated, usually from 59.8 µM), for inactives: at the highest dose activity, negative = inhibition, actives largely listed as inhibitors. Runt-related transcription factor 1 (Homo sapiens) + Core-binding factor subunit beta …; active = well fitted curve in the direction sought with a large enough effect; inconclusive = small, poorly fitted or top-dose-only effect, or another doubt; inactive = no such curve, though single readings can be large; an effect the other way counts as inactive or inconclusive; note: % of control where 0% means no effect
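Interaction loss through any mechanism counts as activity. Pre-formed complex of His-CBF-beta and biotin-RUNX1 (30 nM apiece) is incubated with compound 15 min, then with 50 ng nickel and 50 ng streptavidin beads for 90 min before AlphaScreen detection.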
HttQ103 aggreg: qHTS Multiplex Assay to Identify Dual Action Probes in a Cell Model of Huntington: Aggregate Formation (GFP). PC12 HttQ103-GFP aggregates, Acumen cytometry, 40 h. Potency, µM (highest dose often 46.1 µM), for inactives: top-dose activity change, negative = inhibition, usual class: inhibitors. 1.1% of 220,000 active. AID 1688, 2009; active = well fitted curve in the direction sought with a large enough effect; inconclusive = small, poorly fitted or top-dose-only effect, or another doubt; inactive = no such curve, though single readings can be large; an effect the other way counts as inactive or inconclusive; note: potency is the fitted concentration of half-maximal effect; % is set by controls: 0 for no effect and ±100 for the full control effect; nearly all actives have a fitted effect of over 60% in size
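PC12 cells stably carrying ecdysone-inducible HTT exon 1 Q103–GFP were induced with tebufenozide (100 nM final) and treated with library compounds in titration. GFP aggregates in lysates were counted by laser scanning cytometry.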
HPGD inh: qHTS Assay for Inhibitors of HPGD (15-Hydroxyprostaglandin Dehydrogenase); 15-hydroxyprostaglandin dehydrogenase [NAD(+)] (Homo sapiens), P15428; purified HPGD, NADH fluorescence kinetic, PGE2 substrate; Potency, µM, for inactives: at the top dose activity change, negative = inhibition, actives largely listed as inhibitors; 4.3% of 150,000 active; note: potency is the fitted concentration of half-maximal effect; % is set by controls: 0 for no effect and ±100 for the full control effect
Target sequence (P15428 whole entry, looked up): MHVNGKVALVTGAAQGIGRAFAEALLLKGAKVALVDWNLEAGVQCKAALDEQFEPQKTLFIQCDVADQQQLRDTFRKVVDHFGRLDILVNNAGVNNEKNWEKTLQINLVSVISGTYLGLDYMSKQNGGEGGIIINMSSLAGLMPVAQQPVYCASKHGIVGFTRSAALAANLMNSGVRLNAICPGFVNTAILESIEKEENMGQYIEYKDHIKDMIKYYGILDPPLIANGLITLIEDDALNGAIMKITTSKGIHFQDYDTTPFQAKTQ
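NADH formation kinetics: reaction with 30 uM PGE2 and 1 mM NAD+ (final), 20 nM enzyme, Tris-HCl pH 8 with Tween 20, after 15 min compound preincubation at room temperature. Fluorescence change, last versus first of five reads.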
An asterisk follows results filed as active; [ ] = remark or other dose. Unless noted, calls come from the whole dose curve; as a rule, active = well fitted inhibition curve with a large enough effect (not every such curve was filed as active); inconclusive = small, poorly fitted or top-dose-only effect, or another doubt; inactive = no such curve, though single readings can be large or run the other way.

CCc1ccccc1NC(=O)CSc1nnc([C@@H](N)Cc2ccccc2)o1 was read as ALDH1A1 inh inconclusive, HTT ATP protect 22.7%, JMJD2E inh inconclusive, CBFb-RUNX1 inh 13.1%, HttQ103 aggreg 22.3% and HPGD inh -12.8%.
CCCn1c(=O)c(C(=O)NNS(=O)(=O)c2ccc(Cl)cc2)c(O)c2ccccc21 was read as ALDH1A1 inh 31.6µM*, HTT ATP protect -7.4%[10 µM], JMJD2E inh inconclusive, CBFb-RUNX1 inh -4.6%, HttQ103 aggreg 14.1µM* and HPGD inh -19.5%.
`OC(COCc1ccc(Cl)cc1)CN1CCc2ccccc2C1` (configuration not stated) gave ALDH1A1 inh -9.7%, HTT ATP protect 34.2%[10 µM], JMJD2E inh 2.2%, CBFb-RUNX1 inh 8.1%, HttQ103 aggreg -0.7% and HPGD inh -3.6%.
Oc1ccc(/C=N/N2CCOCC2)c(O)c1O was read as ALDH1A1 inh 7.08µM*, HTT ATP protect -40.5%, JMJD2E inh 25.1µM*, CBFb-RUNX1 inh inconclusive and HttQ103 aggreg 16.8%.
For CCc1cccc(CC)c1NC(=O)CSc1nc2ccc(N3C(=O)C4C(C3=O)[C@H]3C=C[C@@H]4C3)cc2s1 (some centres not stated) the results were ALDH1A1 inh 17.8µM*, HTT ATP protect -5.7%[10 µM], JMJD2E inh -9.6%, CBFb-RUNX1 inh -1.6%, HttQ103 aggreg -7.4% and HPGD inh 20µM*.
Screening CC(OC(=O)c1ccc([N+](=O)[O-])s1)C(=O)Nc1ncc(Cl)cc1Cl (configuration not stated) returned ALDH1A1 inh 6.31µM*, HTT ATP protect -9.7%[1.9 µM], JMJD2E inh -2.0%, CBFb-RUNX1 inh -5.3%, HttQ103 aggreg -7.1% and HPGD inh -6.2%.
N#CCN1CCC2(O)CCCCC2C1c1ccc2c(c1)OCO2 (configuration not stated) was read as HTT ATP protect 23.5%[10 µM], JMJD2E inh 0.7%, CBFb-RUNX1 inh 9.5% and HttQ103 aggreg 12.6%[9.22 µM].
`COc1ccc(-n2c(C)cc(/C=C3\C(=O)NN(c4ccccc4)C3=O)c2C)cc1` gave ALDH1A1 inh inconclusive, HTT ATP protect 8.4%[10 µM], JMJD2E inh -9.4%, CBFb-RUNX1 inh -1.8%, HttQ103 aggreg 11.9% and HPGD inh -10.3%.
O=C(Nc1ccc(N2CCOCC2)c2nonc12)C1CCCC1 was read as ALDH1A1 inh inconclusive, HTT ATP protect -0.3%, JMJD2E inh -10.0%, CBFb-RUNX1 inh -10.2%, HttQ103 aggreg -0.5% and HPGD inh -18.8%.
Screening O=C(O)c1cccc(Cl)n1 returned HTT ATP protect 35.4%[10 µM], JMJD2E inh 1.4%, CBFb-RUNX1 inh 3.5% and HttQ103 aggreg 7.8%[9.22 µM].
`Cc1ccc(N2C(=O)CC(SCC(=O)Nc3ccc(S(N)(=O)=O)cc3)C2=O)cc1` (configuration not stated) gave ALDH1A1 inh 14.1µM*, HTT ATP protect -18.5%, JMJD2E inh 1.5%, CBFb-RUNX1 inh -8.0% and HttQ103 aggreg -3.2%.
`CCc1sc(NC(=O)c2cc3ccccc3oc2=O)nc1-c1cccs1` gave ALDH1A1 inh -5.5%, HTT ATP protect 1.6%[10 µM], JMJD2E inh 5.1%, CBFb-RUNX1 inh 3.8%, HttQ103 aggreg -8.0% and HPGD inh -10.4%.
CC1=C(C(=O)OCC(C)C)C(c2ccccc2Cl)NC(=O)N1C (configuration not stated) was read as ALDH1A1 inh 20µM*, HTT ATP protect -9.1%, JMJD2E inh -7.6%, CBFb-RUNX1 inh -19.2%, HttQ103 aggreg inconclusive and HPGD inh -17.2%.
Screening Cc1cc(C(=O)COC(=O)c2cccn2C)c(C)n1Cc1ccco1 returned ALDH1A1 inh 25.1µM*, HTT ATP protect -128.3%, JMJD2E inh -12.7%, CBFb-RUNX1 inh inconclusive and HttQ103 aggreg inconclusive.
Screening CC(C)(C)c1ccc(S(=O)(=O)Nc2cccc(C3OCCCO3)c2)cc1 returned ALDH1A1 inh 25.1µM*, HTT ATP protect 32.2%[10 µM], JMJD2E inh -2.5%, CBFb-RUNX1 inh 18.4%, HttQ103 aggreg -17.9% and HPGD inh -5.3%.
For COCCNCCOc1ccc(C)cc1[N+](=O)[O-] the results were ALDH1A1 inh -92.7%, HTT ATP protect -22.7%, JMJD2E inh 2.2%, CBFb-RUNX1 inh 10.6% and HttQ103 aggreg 11.8%.
CCC1CCCCN1C(=O)c1sc2nc(C)nc(N(CC)CC)c2c1C (configuration not stated) was read as ALDH1A1 inh 0.5%, HTT ATP protect 4.4%, JMJD2E inh 1.9%, CBFb-RUNX1 inh 1.0% and HttQ103 aggreg -24.1%.
`O=C1Oc2ccccc2C(=O)/C1=C\N1CCN(c2ccccc2)CC1` gave ALDH1A1 inh inconclusive, HTT ATP protect -39.3%, JMJD2E inh -3.0%, CBFb-RUNX1 inh 5.6% and HttQ103 aggreg -5.1%.
Screening C=CC[C@](C)(O)c1ccccc1 returned ALDH1A1 inh 1.0%, HTT ATP protect 3.0%, JMJD2E inh -5.2%, CBFb-RUNX1 inh -6.3% and HPGD inh -2.4%.
Screening COc1ccc(NC(=S)Nc2cccc3cnccc23)cc1 returned ALDH1A1 inh 25.1µM*, JMJD2E inh -24.1%, CBFb-RUNX1 inh -4.5%, HttQ103 aggreg -21.1% and HPGD inh -15.8%.
Screening CCc1ccc(C(=O)NCC2COc3ccccc3O2)o1 (configuration not stated) returned ALDH1A1 inh -9.7%, HTT ATP protect -8.7%[10 µM], JMJD2E inh 0.1%, CBFb-RUNX1 inh 2.8%, HttQ103 aggreg -3.8% and HPGD inh 17.8µM*.
For C=CCn1c(=O)/c(=C/c2ccc(O)cc2)s/c1=C(/C#N)c1nnc2n1CCCCC2 the results were ALDH1A1 inh inconclusive, HTT ATP protect -1.2%[0.074 µM], JMJD2E inh 2.7%, CBFb-RUNX1 inh 5.5%, HttQ103 aggreg -0.3% and HPGD inh -11.0%.
`CCN(CC)S(=O)(=O)c1cccc(NC(=O)CN(C)Cc2cccc(OC)c2)c1` gave HTT ATP protect 16.5%[10 µM], JMJD2E inh inconclusive, CBFb-RUNX1 inh 2.3% and HttQ103 aggreg -22.4%[9.22 µM].
For COc1cc(C(=S)N2CCCC2)ccc1OS(=O)(=O)c1ccc(NC(C)=O)cc1 the results were ALDH1A1 inh inconclusive, HTT ATP protect -8.1%[10 µM], JMJD2E inh 1.4%, CBFb-RUNX1 inh -17.4% and HttQ103 aggreg 8.1%.
For O=C(Cc1c(Cl)cccc1Cl)OCC(=O)N1CCN(C(=O)c2ccco2)CC1 the results were ALDH1A1 inh 31.6µM*, HTT ATP protect -8.5%, JMJD2E inh 1.1%, CBFb-RUNX1 inh -7.9% and HttQ103 aggreg 8.5%.
CCN(CC)CCn1nc2c3c(cccc3c1=O)-c1ccccc1-2 was read as ALDH1A1 inh -12.9%, HTT ATP protect -92.6%[10 µM], JMJD2E inh 8.6%, CBFb-RUNX1 inh 4.7% and HttQ103 aggreg 0.631µM*.
COc1cccc(NC(=O)C2C3CCC4C(CCC32)C4(Cl)Cl)c1 (configuration not stated) was read as ALDH1A1 inh 7.94µM*, HTT ATP protect -17.6%[10 µM], JMJD2E inh -8.6%, CBFb-RUNX1 inh -1.2%, HttQ103 aggreg 3.8% and HPGD inh -9.5%.

Compound activity: PubChem BioAssay, National Center for Advancing Translational Sciences (NCATS)
